IL-1B inflam inh: inhibitors of inflammasome signaling (IL-1 beta secretion); THP-1 LPS/ATP IL-1B secretion, AlphaLISA, 16 h; hits give low values; hit rate 4.7% among 360,000; activity change, % at 57.5 µM; AID 743279; in the data active means activity change below about -50%; inconclusive means mostly about -30% to -49%
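Secreted IL-1B measured by AlphaLISA bead assay after 16 h compound exposure of THP-1 cells; compounds (final up to 57.5 uM) added 1 h before LPS (250 ng/mL) and ATP (1.25 mM) stimulation; lower signal means less secretion.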
DT40 TDP1 no CPT: qHTS for Inhibitors of human tyrosyl-DNA phosphodiesterase 1 (TDP1): qHTS in cells in absence of CPT. DT40 Tdp1-/- hTDP1 cells, no CPT, ATP luminescence, 48 h. Potency, µM (highest dose often 46.2 µM), inactives show top-dose activity change, negative = growth inhibition, hits mostly inhibitors. hit rate 15% among 420,000. AID 686978, 2013; further: potency means the concentration at half of the fitted maximal effect; nearly all actives have a fitted effect of over 55% in size
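Stably hTDP1-transfected Tdp1-null chicken DT40 cells were treated with library compounds minus camptothecin and grown for at least 48 hr at 37 °C, after which cellular ATP was quantified by luminescence.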
HT1080 IDH1KD tx: kills HT-1080 cells with IDH1 knockdown; HT-1080 IDH1 knockdown viability, ATP luminescence, 48 h; Potency, µM (titrated, usually from 46.1 µM), without a hit: at the highest dose activity, negative = toxicity, actives largely listed as cytotoxic; hit rate 2% among 360,000;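 further: potency means the concentration at half of the fitted maximal effect; 0% = DMSO wells and -100% = cell-free medium wells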
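CellTiter-Glo luminescence after 48 h compound exposure at 37 degrees C of IDH1-knockdown HT-1080 cells in 5% FBS RPMI. %Activity scaled between DMSO wells and cell-free media wells, with curves fitted and assigned curve classes.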
DT40 TDP1 CPT: growth inhibition of DT40 Tdp1-/-;hTDP1 cells with camptothecin (screen for TDP1 inhibitors). chicken DT40 Tdp1-/-;hTDP1 cells + 20 nM CPT, ATP luminescence, 48 h. Potency, µM (titrated, usually from 46.2 µM), for the others: at the top dose activity change, negative = growth inhibition, usual class: inhibitors. hit rate 12% among 420,000; further: potency means the concentration at half of the fitted maximal effect; nearly all actives have a fitted effect of over 55% in size
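Cell growth measured by CellTiter-Glo luminescence after a minimum 48 h, 37 C compound exposure with 20 nM CPT in Tdp1-knockout DT40 cells stably expressing hTDP1, seeded 400/well; qHTS titration format.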
HT1080-NT tox: kills 2HG-producing HT-1080-NT fibrosarcoma cells; Potency, µM (series often up to 46.1 µM), without a hit: at the top dose activity, negative = less viability, most hits filed as cytotoxic; hit rate 1.6% among 360,000; HT-1080-NT fibrosarcoma viability, CellTiter-Glo ATP luminescence, 48 h; AID 686970;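 further: NT is the 2HG producing partner of a matched IDH1 knockdown line; potency means the concentration at half of the fitted maximal effect; 0% = DMSO-treated cells and -100% = media-only wells without cells; nearly all actives have a fitted effect of over 55% in size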
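Toxicity toward the 2HG-producing NT line was scored as %Activity, normalised to DMSO and no-cell wells, from CellTiter-Glo luminescence after 48 hours' treatment.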
Active calls of the source: *; i = inactive; ? = inconclusive; / = no result shown. Sampled rows, rich in hits. Any-hit rate of the full collection: about 19%. Unless noted, the call rests on the fitted dose curve; in most records, active means well fitted curve in the direction sought with a large enough effect; inconclusive means small, poorly fitted or top-dose-only effect, or another doubt; inactive means no such curve, though single readings can be large; an effect the other way counts as inactive or inconclusive. Unless noted, on the % scale 0 is the no-effect control and ±100 the full control effect.

SMILES | IL-1B inflam inh | DT40 TDP1 no CPT | HT1080 IDH1KD tx | DT40 TDP1 CPT | HT1080-NT tox
O=C(Nc1ccccc1-c1nnn(CC(=O)N2CCCc3ccccc32)n1)c1ccc(Cl)cc1 | 9 | ? | 16% | ? | 17%
c1ccc2c(c1)OCC(c1csc3ncnc(N4CCCCC4)c13)O2 (centres undefined) | 6 | ? | -6% | ? | -3%
O=[N+]([O-])c1ccc(S(=O)(=O)CC2CSc3nc4ccccc4n32)cc1 (centres undefined) | 57 | 12µM* | -10% | 13µM* | 0%
O=C(O)C1OC(Oc2c(-c3ccc(O)c(O)c3)oc3cc(O)cc(O)c3c2=O)C(O)C(O)C1O (centres undefined) | 24 | 13µM* | 6% | ? | 0%
Cn1c2ccccc2c(=O)c2ccc(NCc3ccc4c(c3)OCO4)cc21 | -4 | 15µM* | -13% | 23µM* | -3%
CCOC(=O)c1[nH]c2ccc(OC)cc2c1NC(C)=O | -5 | -12% | -3% | 3% | -1%
Cc1ccc(NC(=O)Cn2c(-c3ccc4c(c3)OCO4)cn(-c3ccccc3)c2=O)cc1C | / | -13% | / | -4% | /
O=C(/C=C/c1ccc(Br)cc1)N1CCN(c2cccc(C(F)(F)F)c2)CC1 | ? | ? | -9% | ? | ?
Cc1cc(C)cc(NS(=O)(=O)c2ccc3c(c2)c(=O)n(C)c(=O)n3C)c1 | -67* | 2.1µM* | 3.2µM* | 1.8µM* | 6.3µM*
O=C(NCc1ccc(F)cc1)c1cc(C2CCCCN2C(=O)OCCF)on1 (centres undefined) | -3 | ? | 10% | ? | 5%
O=C(COC(=O)c1ccccc1O)NCCC1=CCCCC1 | -28 | 18µM* | 0% | -2% | -2%
COc1ccc(-n2nc(C(=O)NCC(=O)N3CCN(c4ccccc4F)CC3)c3ccccc3c2=O)cc1 | -8 | 23µM* | 12% | 18µM* | 0%
CCOc1nc2ccccc2cc1C=O | 55 | 2.6µM* | -29% | 2.3µM* | -15%
COc1ccc([N+](=O)[O-])cc1NC(=O)CC1SC(=Nc2cccc(C)c2C)N(/N=C/c2cccc(OC)c2OC)C1=O (centres undefined) | 3 | -9% | -1% | 14% | 4%
CC(C)=CCC[C@H](C)C[C@@H]1Cc2[nH][nH]c(=O)c2[C@H](c2ccc(F)cc2)O1 | -24 | 21µM* | -3% | ? | -14%
O=C(O)CCCc1nc(-c2ccccc2)no1 | -15 | -18% | -2% | 3% | -2%
C/C(=N\NC(=O)C1(C)CC1(Br)Br)c1ccc(NC(=O)c2ccc(C)o2)cc1 (centres undefined) | 51 | 18µM* | -9% | 13µM* | 0%
Cc1ccc(NC(=O)CN(C)C(=O)c2cccnc2Nc2cccc(C(F)(F)F)c2)cc1 | -79* | ? | ? | ? | ?
Oc1cccc(C=Nc2cccc3ccccc23)c1O | -59* | ? | 23µM* | ? | 18µM*
COc1ccc(NC(=O)C(c2ccnc3ccccc23)n2c(=O)c(-c3ccccc3)nc3ccccc32)cc1 (centres undefined) | -7 | 1% | -2% | 1% | -6%
COc1ccc(-c2nc3cc(NC(=O)COc4ccccc4C)ccc3o2)cc1 | / | -23% | / | -28% | /
CCN(CC)c1ccc(NC(=O)c2cnn3c(C(F)F)cc(-c4ccccc4)nc23)cc1 | / | 13µM* | / | ? | /
CCOC(=O)N1CCN(CCC(=O)Nc2ccc(F)c(F)c2)CC1 | 18 | -15% | 18% | 13% | 6%
COc1ccc(NC(=O)C2CCCN2S(=O)(=O)c2cccs2)c([N+](=O)[O-])c1 (centres undefined) | -12 | 10µM* | -14% | 21µM* | -5%
COc1cccc2cc(-c3cn4cccc(C)c4n3)c(=O)oc12 | -1 | ? | 22% | -28% | ?
SMILES | IL-1B inflam inh | DT40 TDP1 no CPT | HT1080 IDH1KD tx | DT40 TDP1 CPT | HT1080-NT tox
COc1ccc(C2(C)NC(=O)N(CC(=O)NC(C)c3ccc(CC(C)C)cc3)C2=O)cc1 (centres undefined) | -21 | ? | -1% | ? | -3%
C[N+]1=C(/C=C/Nc2ccccc2Cl)C(C)(C)c2ccccc21 | -6 | 12µM* | -11% | 23µM* | -3%
COCCOC1CCN(C(=O)C2CCC(=O)N(CCc3ccccc3)C2)CC1 (centres undefined) | i | -9% | -4% | -12% | -4%
Oc1ccc(C23CC4CC(CC(C4)C2)C3)cc1O | ? | ? | -14% | ? | -2%
CC(=O)c1sc(Nc2ccc(Oc3ccccc3)cc2)nc1C | 47 | 21µM* | ? | ? | ?
O=C(C1CCCN(S(=O)(=O)c2cccc3nonc23)C1)N1CCN(c2ccccc2)CC1 (centres undefined) | -51* | 22µM* | -14% | ? | -4%
Cc1cc(C)c2cc(C#N)c(NCCCN)nc2c1 | 0 | 21µM* | -25% | ? | ?
O=C(c1cccc(F)c1)N1CCC2(CC1)CCN(c1cccc(-c3ccccc3)c1)CC2 | / | 16µM* | / | ? | /
CN(C)CCNC(=O)c1csc(Nc2cccc3ccccc23)n1 | -61* | ? | ? | -50% | ?
COc1ccc(-n2c(=O)c3ccccc3n(CC(=O)NCC3CCCO3)c2=O)cc1 (centres undefined) | -12 | 0% | 8% | -4% | 6%
CCCn1c(CNc2ccc(Br)cc2)nc2ccccc21 | -28 | ? | -7% | 23µM* | 1%
C=CCN(c1ccccc1)S(=O)(=O)c1cccc(C(=O)NC2CCN(Cc3ccccc3)CC2)c1 | -54* | 18µM* | -15% | 13µM* | -5%
Cc1n[nH]c2ccc([N+](=O)[O-])cc2c1=O | -19 | -30% | 6% | -18% | 2%
CCOC(=O)[C@]12CCCC=C1N(Cc1cccc3ccccc13)C(=O)[C@H](CC(=O)N1CCC(c3ccccc3)CC1)C2 | -19 | ? | -3% | ? | 2%
Cc1ccc(-c2nc(-c3ccccn3)no2)cc1Cl | 17 | 12µM* | ? | ? | ?
CN(C(=O)c1ccc2c(=O)n3c(nc2c1)CCCCC3)c1cccc(Cl)c1 | -7 | 23µM* | -11% | 23µM* | -7%
COC(=O)[C@@]1(Cc2ccc(OC)cc2)[C@@H]2[C@@H](CC(=O)[C@H]2CC(=O)C(=O)N(C)C)CN1C(=O)c1ccccc1 | -21 | ? | -1% | 23µM* | 1%
O=C(CNS(=O)(=O)c1ccccc1)Nc1ccc2c(c1)OCO2 | -13 | -17% | 12% | ? | 20%
CC1=C(c2ccc(C)c(C)c2)S(=O)(=O)N=C1N1CCC(C(=O)NCc2ccc(C)o2)CC1 | / | -17% | / | 4% | /
COc1cc(C(C)=O)ccc1OCC(=O)N(CCC1=CCCCC1)c1c(N)n(Cc2ccccc2)c(=O)[nH]c1=O | 35 | ? | 2% | ? | 0%
CCOC(=O)C1CCC(C(=O)OCC)N1c1ccc(C=O)cc1 (centres undefined) | -2 | ? | -7% | -3% | -4%

Source: PubChem (National Center for Advancing Translational Sciences (NCATS))
